Tests used:
[1] = tested on: Botulinum neurotoxin type F light chain protease (Clostridium botulinum); assay: Botulinum neurotoxin type F light chain protease inhibition, multiplex microsphere flow cytometry, validation set (AID 588459); settings: multiplex microsphere protease substrate cleavage assay, at 10 µM, hits give high values
[2] = target: Botulinum neurotoxin type A (Clostridium botulinum) (UniProt P0DPI0); assay: BoNT/A light chain protease inhibitors, biochemical, multiplex microsphere flow cytometry, validation set (AID 588460); settings: at 10 µM, hits give high values
[3] = target: Lethal factor (Bacillus anthracis) (UniProt P15917); assay: Lethal factor protease inhibitors, Bacillus anthracis, multiplex microsphere cleavage assay, validation set (AID 588461); settings: flow cytometry, at 10 µM, hits give high values

Measured: inhibition

Sequence of Botulinum neurotoxin type A (Clostridium botulinum) (P0DPI0 whole entry, looked up): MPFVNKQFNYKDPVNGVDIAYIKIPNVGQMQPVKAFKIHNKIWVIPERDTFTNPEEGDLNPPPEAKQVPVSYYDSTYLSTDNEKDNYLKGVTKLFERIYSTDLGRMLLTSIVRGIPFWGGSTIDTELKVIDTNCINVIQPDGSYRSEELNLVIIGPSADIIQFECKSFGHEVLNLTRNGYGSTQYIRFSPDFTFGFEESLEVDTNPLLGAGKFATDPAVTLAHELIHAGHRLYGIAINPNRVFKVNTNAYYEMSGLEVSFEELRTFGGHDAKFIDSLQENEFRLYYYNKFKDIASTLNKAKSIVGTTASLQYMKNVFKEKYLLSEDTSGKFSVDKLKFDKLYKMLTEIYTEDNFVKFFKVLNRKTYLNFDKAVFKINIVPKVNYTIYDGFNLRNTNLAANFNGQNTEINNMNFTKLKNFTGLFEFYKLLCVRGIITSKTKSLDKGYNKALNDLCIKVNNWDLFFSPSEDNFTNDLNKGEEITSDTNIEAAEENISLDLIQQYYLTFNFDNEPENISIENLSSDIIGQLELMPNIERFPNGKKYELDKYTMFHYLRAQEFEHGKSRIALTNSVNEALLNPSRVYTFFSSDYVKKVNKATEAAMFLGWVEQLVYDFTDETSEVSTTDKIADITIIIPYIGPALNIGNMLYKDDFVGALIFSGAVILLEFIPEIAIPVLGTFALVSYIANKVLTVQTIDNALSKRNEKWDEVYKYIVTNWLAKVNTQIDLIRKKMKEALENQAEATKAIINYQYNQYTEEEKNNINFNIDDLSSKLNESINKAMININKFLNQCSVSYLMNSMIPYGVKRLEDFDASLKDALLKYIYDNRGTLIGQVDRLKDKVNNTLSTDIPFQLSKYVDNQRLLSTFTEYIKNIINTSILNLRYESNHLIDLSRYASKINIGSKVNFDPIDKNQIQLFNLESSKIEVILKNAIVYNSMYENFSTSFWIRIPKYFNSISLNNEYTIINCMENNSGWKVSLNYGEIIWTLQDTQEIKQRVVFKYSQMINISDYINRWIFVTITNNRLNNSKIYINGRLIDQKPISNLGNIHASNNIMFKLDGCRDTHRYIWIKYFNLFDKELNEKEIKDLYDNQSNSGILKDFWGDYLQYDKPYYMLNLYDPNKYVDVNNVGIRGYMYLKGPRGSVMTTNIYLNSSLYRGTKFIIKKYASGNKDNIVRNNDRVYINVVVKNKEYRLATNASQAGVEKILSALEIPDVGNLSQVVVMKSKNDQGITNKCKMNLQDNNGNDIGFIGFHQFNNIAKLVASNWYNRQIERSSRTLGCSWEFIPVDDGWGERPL
Sequence of Lethal factor (Bacillus anthracis) (P15917 whole entry, looked up): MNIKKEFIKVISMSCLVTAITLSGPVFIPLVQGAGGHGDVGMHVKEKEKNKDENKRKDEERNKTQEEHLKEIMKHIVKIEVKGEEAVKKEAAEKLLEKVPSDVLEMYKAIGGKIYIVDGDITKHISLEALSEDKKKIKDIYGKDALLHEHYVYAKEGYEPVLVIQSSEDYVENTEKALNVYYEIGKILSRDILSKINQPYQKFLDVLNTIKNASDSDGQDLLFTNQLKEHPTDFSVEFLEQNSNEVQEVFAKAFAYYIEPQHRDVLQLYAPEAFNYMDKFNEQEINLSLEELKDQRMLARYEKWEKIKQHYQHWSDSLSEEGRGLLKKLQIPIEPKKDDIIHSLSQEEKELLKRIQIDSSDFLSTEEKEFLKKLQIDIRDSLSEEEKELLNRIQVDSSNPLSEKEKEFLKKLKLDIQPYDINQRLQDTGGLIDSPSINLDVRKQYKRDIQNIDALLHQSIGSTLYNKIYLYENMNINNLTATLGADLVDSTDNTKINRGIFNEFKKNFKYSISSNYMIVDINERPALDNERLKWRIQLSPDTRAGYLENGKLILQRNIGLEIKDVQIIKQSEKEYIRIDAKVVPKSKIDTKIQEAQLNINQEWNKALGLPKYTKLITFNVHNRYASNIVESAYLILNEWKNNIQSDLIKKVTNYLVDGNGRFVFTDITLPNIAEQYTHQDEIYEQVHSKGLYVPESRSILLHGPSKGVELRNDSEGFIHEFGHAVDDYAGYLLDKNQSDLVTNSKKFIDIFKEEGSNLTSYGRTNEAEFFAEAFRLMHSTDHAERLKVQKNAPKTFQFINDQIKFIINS

Cc1ccccc1-c1nn(-c2ccc(F)cc2F)cc1CNCCN(C)C
inactive: [1] -1.9% | [2] -0.5% | [3] -2.9%

CCOc1ccc2nc(NC(=O)NC3CCCCC3)sc2c1
inactive: [1] 0% | [2] -1.5% | [3] -3.9%

Nc1ccn([C@@H]2O[C@H](CO)[C@@H](O)[C@@H]2O)c(=O)n1
inactive: [1] -1.4% | [2] -0.7% | [3] -1.8%

CC(=O)N(CCC(Cc1ccccc1)c1ccco1)Cc1ccco1 (stereo not drawn)
inactive: [1] 1.4% | [2] 1.7% | [3] 0.3%

COC(=O)CSc1nc2ccc(N)cc2s1
inactive: [1] 2.6% | [2] -1% | [3] 1.5%

CCOC(=O)C1C(=O)OC2(CCOC(C)(C)C2)C1C(=O)OCC (stereo not drawn)
inactive: [1] -2.7% | [2] -0.2% | [3] -0.1%

Cc1ccc(S(=O)(=O)N2CCC(C(=O)N[C@@H](C)C(=O)NC3CCS(=O)(=O)C3)CC2)cc1 (stereo partly drawn)
inactive: [1] 2.1% | [2] 1.5% | [3] 11.8%

C=CCOC(=O)C1=C(C)NC(=O)NC1/C=C/c1ccccc1OC (stereo not drawn)
inactive: [1] 1% | [2] 0.4% | [3] -0.8%

COc1ccc(-c2nc3c(=O)n(C)c(=O)[nH]c3n2CCc2ccccc2)cc1
inactive: [1] 1.2% | [2] 0.2% | [3] -1.2%

CC(C)C(=O)Nc1cccnc1
inactive: [1] -1.8% | [2] 0.9% | [3] -5.8%

O=c1[nH]c(Cc2ccccc2)nc2c1oc1ccccc12
inactive: [1] 4.2% | [2] 0.2% | [3] 8.7%

— PubChem BioAssay
